# Source: PubChem BioAssay
# PABP polyA inh = PABP-poly(A) binding inhibition. P11940. PABP-poly(A) RNA binding, fluorescence polarization. calls only at 35 µM. 290,000 tested, 1% active. AID 2014;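 also: calls also rest on retests at 20 µM and on dose response follow-up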
# Target sequence (P11940 whole entry, looked up): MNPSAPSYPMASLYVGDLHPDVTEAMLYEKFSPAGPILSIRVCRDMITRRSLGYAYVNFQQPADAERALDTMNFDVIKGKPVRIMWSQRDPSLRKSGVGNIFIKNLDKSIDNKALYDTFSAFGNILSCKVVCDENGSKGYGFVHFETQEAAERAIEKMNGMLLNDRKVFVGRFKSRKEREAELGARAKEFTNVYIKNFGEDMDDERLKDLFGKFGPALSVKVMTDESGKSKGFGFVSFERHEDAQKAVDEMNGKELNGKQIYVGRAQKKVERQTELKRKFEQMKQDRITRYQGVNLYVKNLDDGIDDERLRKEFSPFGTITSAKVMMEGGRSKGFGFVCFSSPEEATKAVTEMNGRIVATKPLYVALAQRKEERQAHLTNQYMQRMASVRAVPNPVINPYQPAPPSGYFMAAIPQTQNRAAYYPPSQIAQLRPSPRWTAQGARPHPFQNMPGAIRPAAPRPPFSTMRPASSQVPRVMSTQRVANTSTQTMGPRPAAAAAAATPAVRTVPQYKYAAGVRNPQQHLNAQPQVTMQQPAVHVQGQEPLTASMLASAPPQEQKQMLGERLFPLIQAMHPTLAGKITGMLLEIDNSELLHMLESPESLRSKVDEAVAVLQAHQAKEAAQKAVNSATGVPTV
# eIF4E-4G inh = inhibitors of eIF4E and eIF4G interaction in translation initiation; 220,000 tested, 0.37% active; TR-FRET eIF4E-eIF4GI(517-606) binding, 2 h; inhibition, % at 21.7 µM; P63073+Q04637;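 active = inhibition above about 30%, limit read from the data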;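 also: 0% = full FRET control wells and 100% = background wells lacking eIF4GI fragment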
# eIF4H inh = inhibitors of RNA binding by human eIF4H; Q15056; eIF4H fluorescence polarization binding assay; inhibition, % at 35 µM; 290,000 tested, 0.94% active; AID 2012;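 also: calls also rest on retests at 20 µM and on dose response follow-up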
# MLLE-PAM2 inh = inhibitors of microRNA-mediated deadenylation, human PABP1 MLLE binding. 360,000 tested, 0.36% active. GST-MLLE / FITC-PAM2 fluorescence polarization. P11940. inhibition, % at 20 µM; in the data active = inhibition above about 35%, passing the limit was not always enough;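 also: plate controls were DMSO wells with GST-MLLE for no effect and wells lacking GST-MLLE protein for full effect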
# PERK inhibitor = inhibitors of human PERK kinase. inhibition, % at 5.6 µM. 220,000 tested, 0.17% active. AID 1416. CHO PERK-DD fusion, SEAP luminescence translation reporter. Q9NZJ5;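 active = inhibition above the mean inhibition of all tested compounds plus 3 SD, set separately per screening campaign, cut at about 2.9% in these data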;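 also: PERK kinase domain activated by AP20187 dimerizer at 100 nM; 0% = DMSO with dimerizer and 100% = rapamycin at 8.4 µM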
# The depositor's hits bear a star; i = inactive; u = inconclusive; x = not tested or not shown; + = active, no number; [ ] = another dose, or the depositor's remark. Rows were chosen to be rich in hits. Some 1.6% of all compounds tested hit in one or more screens of this group. Unless noted, no rule for the calls is given here.
SMILES,PABP polyA inh,eIF4E-4G inh,eIF4H inh,MLLE-PAM2 inh,PERK inhibitor
COCCCNC(=O)c1cccn2c(=O)c3cc4ccccc4cc3nc12,+,-5,20,36,0
O=C(O)CC1(CC(=O)Nc2ccc(Cl)cc2C(=O)c2ccccc2)CCCC1,i,-4,-1,0,2
CCNC(=S)NS(=O)(=O)c1ccc(C)cc1,i,-6,0,41*,1
COC(=O)c1ccc(NC(c2ccc(Cl)cc2)P(=O)(OC)OC)cc1 (centres undefined),+,-1,80*,-3,0
Cc1ccc(C)c(NC(=S)NC(=O)c2cncc(Br)c2)c1,x,x,x,40*,x
COc1ccc(N=C2S/C(=C\c3ccc(OCC(=O)O)cc3)C(=O)N2CCc2c[nH]c3ccccc23)cc1,+,20,89,-11,1
N#Cc1c(/N=C/c2ccco2)sc2c1CCC2,i,0,12,9,0
NS(=O)(=O)c1ccc(CCNC(=O)c2cc3ccccc3s2)cc1,i,x,3,15,x
Cc1ccc2nc(/C(C#N)=C\c3ccc(Oc4ccc([N+](=O)[O-])cn4)cc3)[nH]c2c1,i,1,u,-67,-1
Cc1ccc(C(=O)NNC(=O)Cc2cccs2)cc1,i,1,4,-19,1
C/C(Cc1ccccc1)=N\NC(=O)CNC(=O)c1ccccc1Br,i,-1,-4,-1,0
COc1ccc2[nH]c3c(c2c1)CCN1C(=O)C(CC(=O)NCCC2=CCCCC2)C[C@H](C(=O)N2CCCCC2)[C@@]31C (some centres undefined),x,x,x,15,x
NS(=O)(=O)c1cccc2c1c([N+](=O)[O-])cc1nc(O)c(O)nc12,x,x,x,38*,x
COc1ccccc1-c1cnc(C(O)c2cccc(F)c2)[nH]1 (centres undefined),x,x,x,-6,x
O=C(NC(=S)N1CCN(Cc2ccc3c(c2)OCO3)CC1)c1cccc(Br)c1,+,20,+,8,0
Cc1ccc(Cl)c2c1NC(=O)C2=O,x,x,x,-7,x
COc1ccc(N2Cc3cccc(C(=O)NC(C)CCc4ccco4)c3C2=O)cc1 (centres undefined),+,5,88*,-19,0
Cc1cc2ccccc2n1CCNC(=O)C1CC1,+,x,112,20,x
O=c1c2ccccc2sn1-c1ccc(F)cc1,x,x,x,37*,x
O=[N+]([O-])c1cc2oc3c(c2c(C=NCc2ccncc2)c1O)CCCC3,+,13,102,14,0
CCCCn1c(=O)[nH]c2nc3cc(NC(C)=O)ccc3nc2c1=O,+,8,98*,59,0
O=C(O)/C=C\C(=O)O,x,x,x,-1,x
O=C1NC(=Nc2ccccc2)S/C1=C\C=C\c1ccco1,i,5,80,-53,0
CCCn1c(SC(C)C(=O)N2CCOCC2)nc2ccc(Br)cc2c1=O (centres undefined),x,x,x,-13,x
COc1cc(C(CCN2CCCC2)c2c(OC)cc(OC)c3ccc(=O)oc23)cc(OC)c1OC (centres undefined),i,0,-3,-16,x
SMILES,PABP polyA inh,eIF4E-4G inh,eIF4H inh,MLLE-PAM2 inh,PERK inhibitor
O=C(NC(=S)Nc1ccccn1)c1cccc([N+](=O)[O-])c1,i,-2,5,19,1
CC(=O)Nc1cc(-c2ccccc2)cn2c(-c3ccc(F)cc3)cnc12,x,x,x,2,x
Cc1c[nH]c(=O)c([N+](=O)[O-])c1,i,0,5,-6,3.8*
N#CC1=C(N)SC(N)=C(C#N)C1c1cccc(O)c1,+,1,74*,-72,0
COc1ccc(CN2C(=O)/C(=C/c3ccc(-c4ccc(Cl)c(C(=O)O)c4)o3)SC2=S)cc1,i,65*,u,x,0
Cc1ccc(-c2cc(C(=O)N/N=C/c3ccc([N+](=O)[O-])o3)c3ccccc3n2)o1,+,x,76*,-2,x
CC(C)NC(=O)CSc1nccc(-c2cccs2)n1,i,5,-7,-1,0
O=c1cc(CO)oc(C(Nc2ccccn2)c2ccc(F)cc2)c1O (centres undefined),i,7,0,24,1
CCn1nnnc1SCC(=O)Nc1cccc(NC(C)=O)c1,i,37*[fluorescence artefact?],-3,4,1
Cc1ccccc1CO/N=C/c1[nH]ncc1Br,i,6,-3,-9,3.5*
CC(C)(C)[C@H]1C=C(C(=O)O)O[C@@H](OCCCCO)C1,x,x,x,6,x
Cc1c2ccccc2cc[n+]1CCCS(=O)(=O)[O-],i,-4,5,-2,1
Cc1cccc(N=C2NC(=O)/C(=C/C=C/c3ccco3)S2)c1C,+,10,85,-18,1
Cc1ccc(S(=O)(=O)CC(=O)Nc2nnc(C(C)(C)C)s2)cc1,i,x,9,38*,x
COc1ccccc1C(=O)NCC(=O)N/N=C/c1cn[nH]c1-c1ccccc1,i,0,2,6,1
CCOc1ccccc1-n1c(=S)sc2c(=O)n(-c3ccc(C)cc3)c(=S)[nH]c21,+,1,+,21,1
Cc1cc2c(n1-c1ccc(C(=O)O)cc1)CCCCC2,+,x,91*,x,x
CCc1cc(SC#N)cc(C)c1NC(=O)CCl,i,-4,-4,40*,0
C=CCNC(=O)COC(=O)c1c2c(nc3ccccc13)CCC2,+,x,59*,-8,x
CC(=O)N=Cc1c(C)c(C#N)c(=O)n(C)c1O,i,6,u,13,1
CC(NC(=S)Nc1ccccc1C(F)(F)F)C1CC2CCC1C2 (centres undefined),i,1,-5,46*,1
COc1ccc(CCC(=O)Nc2ccc(S(=O)(=O)N3CCOCC3)cc2)cc1OC,x,x,x,-25,x
CCOC(=O)N1CCN(c2nc3ccccc3nc2C(C#N)S(=O)(=O)c2ccc(C)cc2)CC1 (centres undefined),+,6,122*,8,1
Cc1nc2c(N)nn(C)c2nc1C,x,x,x,12,x
Cc1ccc2nc(N3CCCCC3)c(C=O)c(=O)n2c1,i,-3,-3,x,0
